Calb FLC: C. albicans growth inhibition with fluconazole, primary screen, CaCi-2 strain, Alamar Blue fluorescence. actives 0.57% (n = 300,000). growth inhibition, % (concentration not given with the values). AID 1979, 2009. C. albicans CaCi-2 (fluconazole-resistant clinical isolate) + fluconazole, 48 h;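 active = growth inhibition above about 58% in most replicates, limit read from the data, passing the limit was not always enough; inconclusive = exactly half the replicates above a set limit; inactive = most replicates below a set limit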;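 also: all wells also contain fluconazole at 8 µg/ml as a sub-toxic cotreatment; 0% = median of DMSO wells and 100% = median of geldanamycin control wells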
PfHsp90 set2: growth inhibition of PfHsp90-expressing yeast, primary screen, antimalarial PfHsp90 inhibitor project, S. cerevisiae, BacTiter-Glo luminescence, single point, set 2; BacTiter-Glo ATP, 48 h; yeast lacking PDR1 and PDR3 efflux regulators; inhibition, % at 9.4 µM; actives 0.32% (n = 310,000);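 active = every replicate shows inhibition above about 80%, whatever the replicate mean, limit read from the data; inconclusive = mean inhibition reaches the set limit but some replicate falls short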;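 also: 0% = DMSO neutral controls and 100% = 20 µM radicicol positive controls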
TIM10 inh: growth inhibitors of isogenic TIM10 control yeast, primary screen, counter-screen for tim10-1 yeast inhibitor project, luminescence, uHTS; AID 463195, 2010; inhibition, % at 10 µM; actives 1.4% (n = 330,000); S. cerevisiae TIM10 strain growth, BacTiter-Glo luminescence, 24 h;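 active = inhibition of 40% or more at the single tested concentration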;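 also: wild-type TIM10 isogenic control strain grown at permissive 25 °C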
tim10-1 inh: growth inhibitors of tim10-1 mutant yeast, primary screen, luminescence, uHTS; S. cerevisiae tim10-1 ts strain growth, BacTiter-Glo, 24 h; AID 463190, 2010; inhibition, % at 20 µM; actives 2.2% (n = 330,000);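 active = inhibition of at least 40%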;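 also: mutant grown at 25 °C; 0% = DMSO wells with yeast and 100% = wells holding no yeast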
SKKanGAS inh: S. pyogenes SKKanGAS growth inhibitors in kanamycin, primary screen, streptokinase expression inhibitor project, SKKanGAS strain, BacTiter-Glo luminescence; 6 h; actives 1.3% (n = 300,000); inhibition, % at 7.5 µM;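 active = mean replicate score, as percent of positive control median, at least 50; inconclusive = mean below 50 but one replicate at or above 50; inactive = mean and every replicate below 50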;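 also: strain carries kanamycin resistance gene driven by streptokinase promoter and grows in 40 µg/ml kanamycin; loss of luminescence reflects streptokinase promoter inhibition or plain growth inhibition; 0% = median of DMSO wells and 100% = positive control at its reference dose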
tim23-1 inh: growth inhibitors of tim23-1 mutant yeast, primary screen, luminescence, uHTS | S. cerevisiae tim23-1 growth, BacTiter-Glo luminescence, 24 h | inhibition, % at 20 µM | actives 1.3% (n = 330,000);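 active = growth inhibition of the mutant yeast at or above 50%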;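 also: temperature-sensitive mutant grown at 25 °C; plate controls were DMSO-treated mutant yeast for no effect and medium wells lacking yeast for full effect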
tim10-1 confirm: growth inhibitors of tim10-1 mutant yeast, confirmation, single concentration, luminescence, S. cerevisiae; S. cerevisiae tim10-1 ts strain growth, BacTiter-Glo, 24 h; shares compounds with tim10-1 inh; actives 56% (n = 7,400); AID 463213, 2010; inhibition, % at 20 µM;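 active = inhibition of yeast growth at or above a set limit in either of two repeat tests at 20 µM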;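 also: tim10-1 mutant grown at permissive 25 °C to find synthetic lethal compounds; 0% = DMSO yeast wells and 100% = medium wells without yeast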
TIM10 conf: growth inhibitors of wild-type TIM10 yeast, confirmation, counter-screen for tim10-1 synthetic lethality project, single concentration, luminescence, S. cerevisiae; shares compounds with TIM10 inh; inhibition, % at 10 µM; S. cerevisiae tim10 strain growth, BacTiter-Glo luminescence, 24 h; actives 63% (n = 4,600);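 active = inhibition of yeast growth at or above a set limit in either of two replicates at 10 µM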;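 also: this counterscreen used the strain with wild-type TIM10; 0% = yeast with DMSO and 100% = medium wells lacking yeast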
* marks the source's active call; other numbers are inactive results; ? = inconclusive; / = not tested or not shown. Hits are enriched below; roughly 4.7% of the tested compounds scored in any of these assays.

SMILES | Calb FLC | PfHsp90 set2 | TIM10 inh | tim10-1 inh | SKKanGAS inh | tim23-1 inh | tim10-1 confirm | TIM10 conf
CCCCCOc1ccc(Br)cc1CSC(=N)N | -12 | -2 | / | / | -3 | / | / | /
CCOC(=O)N1CCC(N2CCN(C3CCCC3)C(CCO)C2)CC1 (stereo not given) | -16 | 21 | 6 | -4 | -5 | -4 | / | /
CN(C)Cc1c(OC(=O)c2ccc(N)cc2)ccc2ccccc12 | / | 1 | / | / | / | / | / | /
CCCCCCC(=O)O | / | 6 | 7 | 10 | / | 4 | / | /
FC(F)Sc1ccc(NC(=S)NC2CCCCC2)cc1 | -40 | / | 66* | 65* | 12 | 31 | 67* | 62*
CC(C)c1ccccc1NC(=S)NC(C)c1ccccc1 (stereo not given) | -16 | 9 | 42* | 42* | -10 | 40 | 23 | 17
Cn1c(NC(=O)C[n+]2cc(-c3ccc(Cl)c(Cl)c3)n3c2CCC3)cc(=O)n(C)c1=O | -14 | -10 | 1 | 25 | -3 | 8 | / | /
Cc1nc2c(C#N)c(C)[nH]n2c(=O)c1Cc1ccccc1 | 4 | 21 | 4 | 3 | 5 | 11 | / | /
O=C(OCC(=O)N1CCN(Cc2ccccc2)CC1)c1cc(Cl)ccc1[N+](=O)[O-] | / | -11 | -2 | -11 | / | -2 | / | /
CC(C)NC(=S)N/N=C/c1sc(N2CCCCC2)nc1-c1cccs1 | 26 | -37 | 50* | 53* | 7 | 47 | 48* | 35*
O=C(Cc1ccc(Cl)cc1)N1CCN(c2ccccc2)CC1 | / | -24 | -6 | 24 | 7 | 23 | / | /
CC(=O)Nc1c(Br)cc2c(c1Br)C(=O)c1ccccc1-2 | / | 23 | / | / | / | / | / | /
CCN(Cc1ccccc1)C(c1ccc(C)cc1)c1nnnn1C(C)(C)C (stereo not given) | 26 | -21 | 12 | 29 | 40 | 24 | / | /
CCCCOc1ccc2ccccc2c1C=O | -2 | 2 | 29 | 27 | 9 | 45 | / | /
COC(=O)N1C(=O)[C@](Cc2ccccc2)(c2ccccc2)N1C(=O)OC | -8 | 19 | -15 | 5 | 6 | -15 | / | /
CS(=O)(=O)c1ccc(Sc2nc3ccccc3s2)c([N+](=O)[O-])c1 | 2 | 1 | 42* | 46* | -3 | 26 | 38* | -7
CC(C)CN(C(=O)C1CSC2(C)CCC(=O)N12)c1c(N)n(Cc2ccccc2)c(=O)[nH]c1=O (stereo not given) | -4 | -8 | -2 | -4 | -4 | -4 | / | /
FC(F)Oc1ccc(NC(=S)NCc2ccccc2)cc1 | 6 | -11 | -2 | 12 | 8 | 21 | / | /
N/C(Cc1ccc([N+](=O)[O-])cc1)=N\OC(=O)Cc1ccc(Cl)cc1 | 11 | -11 | 41* | 66* | 5 | 37 | 16 | 77*
CCCCc1ccc(NC(=S)NCc2cccs2)cc1 | -26 | / | 40* | 46* | 10 | 40 | 43* | 35*
C=CCc1c(C)nc(-c2ccccc2)nc1Nc1ccccc1O | -8 | 3 | 63* | 47* | -11 | 39 | 54* | 54*
Cc1cc(C)c2c(=O)n(CC(=O)Nc3ccc(Br)c(C)c3)sc2n1 | -22 | -40 | 67* | 72* | -8 | 18 | 93* | 94*
Cc1cccc(Cn2nnc3c2C(=O)c2ccccc2C3=O)c1 | -10 | -35 | 52* | 42* | -7 | 31 | 27 | 33*
COc1ccc(S(=O)(=O)N2CCC(C(=O)NCc3ccncc3)CC2)cc1 | -6 | -5 | 9 | 6 | -3 | 1 | / | /
CC(=O)N/N=C(/C)c1ccc(NC(=O)c2csc(C)c2C)cc1 | 7 | 2 | -3 | -9 | -4 | -2 | / | /
SMILES | Calb FLC | PfHsp90 set2 | TIM10 inh | tim10-1 inh | SKKanGAS inh | tim23-1 inh | tim10-1 confirm | TIM10 conf
Cc1ccnn2cc3c(=O)n(C)c(=O)n(C)c3c12 | 1 | / | 72* | 53* | -4 | 41 | 51* | -9
CCC(=O)OCCNc1cc(Sc2nc3ccccc3s2)c2nonc2c1[N+](=O)[O-] | 0 | 11 | 77* | 93* | ? | 28 | 91* | 94*
Cc1cc2cc(C)c(NCCNC(=O)c3ccccc3Cl)nc2cc1C | 2 | 18 | 44* | 42* | -1 | 33 | 30 | 26
Cc1ccc(SCCC(=O)N/N=C/c2ccccc2O)cc1 | 92* | -3 | 48* | 43* | 34 | 11 | 14 | 44*
Cc1cc2ncn(-c3ncnc4sc5c(c34)CCC(C)C5)c2cc1C (stereo not given) | -17 | -50 | 52* | 50* | 3 | 47 | 45* | 45*
C/C(=N\NC(=S)NCc1ccccc1)c1ccc(Br)cc1 | 6 | -2 | 40 | 49* | -4 | 13 | 24 | 32*
O=C(Nc1ccc(S(=O)(=O)N2CCCCC2c2cccnc2)cc1)c1ccccc1F (stereo not given) | ? | -3 | 59* | 52* | 3 | 12 | 47* | 43*
Nn1cnnc1N/N=C/c1cccc(Cl)c1Cl | -4 | 11 | 52* | 51* | 16 | 38 | 50* | 60*
CC1Sc2ccc(S(=O)(=O)N3CCN(c4ccccc4)CC3)cc2NC1=O (stereo not given) | 9 | -22 | 13 | 26 | -6 | 29 | / | /
CCc1c(C)c(C#N)c2nc3ccccc3n2c1NCCOC | 11 | 4 | 6 | 34 | 3 | 33 | / | /
O=C(/C(=C/O)N=Nc1ccccc1Cl)c1ccccc1 | 28 | -15 | 91* | 43* | -2 | 47 | 21 | 18
O=C(Nc1ccccc1F)c1ccc([N+](=O)[O-])s1 | 7 | -64 | 56* | 45* | 14 | -51 | 59* | 64*
O=C(NN1C(=O)/C(=C/c2cccnc2)SC1=S)C(c1ccccc1)c1ccccc1 | 1 | / | 42* | 49* | -2 | 41 | 41* | 21
O=c1oc(-c2ccccc2)cc(Cl)c1Cl | -6 | 117* | 76* | 81* | 4 | 22 | 86* | 78*
COCc1cc(N2CCCCC2)nc(-c2ccccc2)n1 | -6 | -4 | 33 | 32 | -4 | 41 | / | /

Bioassay records deposited in PubChem by several laboratories.
